Screen size: about 290,000 compounds; about 3,000 (1%) were called active. Rule as the data show it: active = inhibition mostly above about 36% (no sharp cut-off); inactive = mostly below about 34%. Many of the other results were omitted from the sample, so actives are more common in it than they were.
What follows are compounds tested against T1, Nucleotide-binding oligomerization domain-containing protein 1, Homo sapiens (UniProt Q9Y239) (assay: inhibition of NOD1-driven NF-kB reporter – cell-based, luminescence, uHTS, primary screen (AID 1578)).
T1 sequence (whole entry): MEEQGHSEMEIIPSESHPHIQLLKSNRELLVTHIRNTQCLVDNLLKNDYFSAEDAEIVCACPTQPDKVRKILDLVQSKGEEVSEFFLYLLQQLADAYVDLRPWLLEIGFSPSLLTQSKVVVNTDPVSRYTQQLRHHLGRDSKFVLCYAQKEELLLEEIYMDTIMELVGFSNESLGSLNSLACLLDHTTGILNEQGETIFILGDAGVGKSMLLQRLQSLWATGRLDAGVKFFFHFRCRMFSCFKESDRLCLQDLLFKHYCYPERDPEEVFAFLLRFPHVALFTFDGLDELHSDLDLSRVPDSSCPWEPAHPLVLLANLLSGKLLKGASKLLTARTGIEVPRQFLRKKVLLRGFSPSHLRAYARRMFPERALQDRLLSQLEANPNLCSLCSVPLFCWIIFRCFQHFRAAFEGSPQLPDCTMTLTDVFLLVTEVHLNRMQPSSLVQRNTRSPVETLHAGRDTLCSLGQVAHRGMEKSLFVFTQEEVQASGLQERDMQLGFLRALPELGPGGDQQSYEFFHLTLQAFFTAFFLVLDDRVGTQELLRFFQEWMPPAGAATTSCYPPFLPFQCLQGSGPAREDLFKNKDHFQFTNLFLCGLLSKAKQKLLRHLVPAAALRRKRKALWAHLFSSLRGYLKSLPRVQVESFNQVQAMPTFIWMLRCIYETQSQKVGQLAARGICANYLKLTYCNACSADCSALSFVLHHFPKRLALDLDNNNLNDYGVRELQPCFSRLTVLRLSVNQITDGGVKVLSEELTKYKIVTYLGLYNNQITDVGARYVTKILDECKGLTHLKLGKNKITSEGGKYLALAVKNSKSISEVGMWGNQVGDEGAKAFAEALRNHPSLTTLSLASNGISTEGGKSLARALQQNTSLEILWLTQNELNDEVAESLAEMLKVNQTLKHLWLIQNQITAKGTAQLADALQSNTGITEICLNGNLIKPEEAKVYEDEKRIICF

SMILES | outcome
COc1ccc(-c2cc(N)n(S(=O)(=O)c3c(F)c(F)c(F)c(F)c3F)n2)cc1OC | active
O=C(NCCCSc1ccccc1)c1cc(Br)ccc1O | active
COc1cccc(C(=O)c2sc(NC(C)C)nc2N)c1 | active
COc1ccc(Oc2ccccc2/C=N/O)cc1 | active
CC1CCc2c(sc(NC(=O)CSc3ncn[nH]3)c2C#N)C1 (stereo not given) | active
O=C(CCl)N(c1ccccc1)c1c[nH]c2ccccc12 | active
Cn1nccc1C(=O)NC1CCCc2c1cnn2-c1ccc(F)cc1F (stereo not given) | active
CC(=O)N1CCCc2cc(S(=O)(=O)N3CCCC(C(=O)N4CCN(c5cc(C)ccc5C)CC4)C3)ccc21 (stereo not given) | active
O=[N+]([O-])c1ccc(Sc2cccc3cccnc23)c([N+](=O)[O-])c1 | active
CCCOc1cccc(-c2cc(C(=O)N/N=C/c3ccccn3)c3ccccc3n2)c1 | active
O=c1c2ccccc2nc(/C=C/c2cc(Br)ccc2O)n1CCCO | active
COc1ccc(Cc2nc3ccc(C(=O)N4CCN(C)C(C)C4)cc3o2)cc1OC (stereo not given) | active
Cc1nn(Cc2ccc(Cl)cc2)c(C)c1NC(=O)c1noc2c1CCc1ccccc1-2 | active
Cn1c2ccccc2c(=O)c2c(=O)n(C3CCCCC3)c(-c3ccco3)nc21 | active
Brc1ccc2ncnc(NCc3cccnc3)c2c1 | active
N#C/C(=C\c1ccc(O)c([N+](=O)[O-])c1)c1nc2ccccc2s1 | active
COc1ccc(CCNc2ncnc3sc(C)cc23)cc1OC.Cl | active
CSCc1nnc(NC(=O)c2ccc(S(=O)(=O)N(CC(C)C)CC(C)C)cc2)o1 | active
Cc1cccnc1Nc1nc(-c2ccccn2)cs1 | active
Cc1cccc2cc(/C=N/NC(=O)c3ccccc3O)c(Cl)nc12 | active
NC(=O)c1sc2nc3c(c(-c4cccs4)c2c1N)CCCCC3 | active
CC(C)N1C(=O)/C(=C/c2nc3ccccc3c(=O)n2-c2ccccc2)c2ccccc21 | active

SMILES | outcome
Cc1cc(C(=O)CN2C(=O)c3ccccc3S2(=O)=O)c(C)n1CC1CCCO1 (stereo not given) | active
Cc1ccc(N(C(=O)CCl)C(C(=O)NC2CCCCC2)c2cccnc2)cc1C (stereo not given) | active
COc1cc(OC)cc(-c2nnc(NC(=O)c3ccc4c(c3)OCCO4)o2)c1 | active
COc1ccc(NC(=O)/C(Cl)=C(/Cl)S(=O)Cc2ccccc2Cl)cn1 (stereo not given) | active
COc1ccc(C(=O)CN2C(=O)c3ccccc3S2(=O)=O)cc1 | active
Cc1cccc(C(=O)NNC2=C(C(=O)C(F)(F)F)CCC2)c1O | active
Cc1ccccc1Oc1cc(-n2ncc(Cl)c(Cl)c2=O)ncn1 | active
O=C(/C(=C\c1ccccc1)c1nc2ccccc2[nH]1)c1ccc(Cl)cc1 | active
Cc1nc2ccccc2c(C)c1C(=O)c1ccc(F)cc1.Cl | active
Cc1c(C)n(Cc2ccccc2)c2ncnc(Cl)c12 | active
O=C(Oc1c(-c2ccccc2)c(=O)n2c3c(cccc13)CC2)c1ccccc1 | active
COc1ccc(CS(=O)/C(Cl)=C(/Cl)C(=O)Nc2ccc(OC)nc2)cc1 (stereo not given) | active
COc1ccc2cc3c(N)nn(C(=O)c4ccccc4Cl)c3nc2c1 | active
CC(=O)c1ccc(N2CCN(S(=O)(=O)c3ccc4c(c3)CC(C)N4C(C)=O)CC2)cc1 (stereo not given) | active
Cc1cc(C(=O)CSc2nc3ccccc3c(=O)n2C)c(C)n1CC1CCCO1 (stereo not given) | active
O=C(c1cc(COc2cccc3cnccc23)on1)N1CCCC(CCCO)C1 (stereo not given) | active
CC(C)(C)c1ccc(C(=O)N2CCCCCC2=O)cc1 | active
O=C(NCc1ccccc1)c1sc(=S)n2c1[nH]c(=O)c1ccccc12 | active
O=[N+]([O-])c1ccc(Oc2ccc(F)cc2Br)c2ccncc12 | active
O=C(NCc1cccs1)c1nc2c(nnn2Cc2ccccc2Cl)c(=O)[nH]1 | active
Cc1ccc(NC(=O)c2cnc(N3CCN(c4ccccn4)CC3)c3ccccc23)c(Br)c1 | active
O=C(Nc1ccc(F)cc1)c1ccc(CN2CCc3ccccc3C2)cc1 | active

SMILES | outcome
C=C1C(=O)O[C@@H]2C[C@@H](C)[C@@H]3C=CC(=O)[C@@]3(C)[C@@H](OC(C)=O)[C@H]12 | active
Cc1cc(Cl)c(S(=O)(=O)N2CCCCCC2)cc1OCC(=O)NC1CCCCC1 | active
Cn1nc([N+](=O)[O-])nc1Sc1cccc2cccnc12 | active
COc1ccccc1NC(=O)c1cc2cc(Br)ccc2cc1O | active
COc1ccc(-c2cc(=O)oc3c(C)c(O)ccc23)cc1 | active
CCN(CC)S(=O)(=O)c1cccc(-n2c(O)c(C=Nc3ccccc3C(=O)O)c3ccccc3c2=O)c1 | active
COc1ccc(-c2csc3ncnc(NCCN4CCOCC4)c23)cc1 | active
COc1ccc(NC(=O)/C(Cl)=C(/Cl)S(=O)Cc2ccc(Cl)cc2)cn1 (stereo not given) | active
C[C@@H]1C[C@@H]2O[C@H]2/C=C\C=C\C(=O)Cc2c(Cl)c(O)cc(O)c2C(=O)O1 | active
Cc1ccc(S(=O)(=O)Nc2ccccc2C(=O)Nc2nc(-c3ccc(F)cc3)cs2)cc1 | active
O=[N+]([O-])c1ccc(Oc2ccc(F)cc2)c2ccncc12 | active
C/C(=N\NC(=O)COc1ccccc1-c1ccccc1)c1ccccn1 | active
COc1ccc(-c2csc(NC(=O)c3ccccc3NS(=O)(=O)c3ccc(F)c(F)c3)n2)cc1 | active
Cn1nccc1C(=O)NC1CCCc2c1cnn2-c1ccc(C(C)(C)C)cc1 (stereo not given) | active
CCOc1ccc2c(c1)C(=NNC(=O)c1ccncc1)c1cc(OCC)ccc1-2 | active
Cc1cc(C)cc(OCC(=O)OC/C(O)=C(\C#N)c2nc3ccccc3[nH]2)c1 | active
N#CCc1ccc(NC(=O)c2ccc(CN3CCc4ccccc4C3)cc2)cc1 | active
O=C1NC(=O)/C(=C\c2ccccc2Oc2ccc(F)c(F)c2)S1 | active
CN(CC1CCCO1)S(=O)(=O)c1ccc(C(=O)Nc2nc3cc4c(cc3s2)OCO4)cc1 (stereo not given) | active
COc1ccc2c(C(=O)CCl)c[nH]c2c1 | active
Cc1onc(-c2c(F)cccc2Cl)c1C(=O)Nc1nnc(C(F)(F)F)s1 | active

From the GenesisPotency data set
